# Experimental data reported in the supplement of paper PMC10338343.
# ± gives the standard deviation.
# Key:
# [1] = test system: MILI (PIWIL2) piRISC loaded with piRNA #1 (26 nt); test: pre-steady-state target cleavage rate (min^-1); guide: piRNA #1 5'p-UGAGGUAGUAGGUUGUAUAGUAUCCA; higher = faster piRNA-guided slicing of the target; conditions: auxiliary factor: 500 nM mouse GTSF1;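 also: 1 nM active piRISC with 0.1 nM target library at 33 °C single turnover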
# How it was run: (§1)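 The pre-steady-state cleavage rate was calculated from a burst-and-steady-state fit. Data came from Cleave-'n-Seq, in which […] transcribed, DNA-blocked target RNA library was mixed with 1 nM active affinity-purified piRISC carrying one synthetic guide, with or without 500 nM GTSF1 partner protein, in HEPES–potassium acetate buffer at 33 °C for 0–8 or 0–960 min. Uncleaved targets were sequenced and normalised to depth and to weakly complementary targets, three trials were pooled, and k3 was capped at 0.0001 min^-1.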
# [2] = test system: EfPiwi piRISC loaded with piRNA #1 (26 nt); test: pre-steady-state target cleavage rate (min^-1); auxiliary factor: 500 nM Ephydatia muelleri Gtsf1; guide: piRNA #1 5'p-UGAGGUAGUAGGUUGUAUAGUAUCCA; MIWI and MILI are mouse PIWI proteins and EfPiwi is from a freshwater sponge; tags in brackets are library labels; higher = faster piRNA-guided slicing of the target
# How it was run: as §1
Sequence,pre-steady-state target cleavage rate [1],pre-steady-state target cleavage rate [2]
GGAGACCAUACUAUACUACCUACUACCUGA,0.134 ± 0.019,0.00271 ± 0.0014
GGAGUGCUAACUAUACAACCUACUACCUCA,0.128 ± 0.015,0.0117 ± 0.0053
GGAGACGAUACUAAACAACCUACUACCUGA,0.124 ± 0.02,0.00288 ± 0.0022
GGAGAGGAUACUUUACAAGCUACUACCUCA,0.149 ± 0.014,0.00384 ± 0.0021
GGAGUGGAUACUAUACAACCUACUACCUACA,0.122 ± 0.013,0.068 ± 0.024
GGAGACGAUACUAUACAACCUACAUCCUCA,0.05 ± 0.011,0.00353 ± 0.0014
GGAGUGGAUACAAUACAACCUACUACCUGA,0.0731 ± 0.011,0.00396 ± 0.0018
GGAGUCGUUACUAUACAACCUACUACCUCA,0.158 ± 0.011,0.0129 ± 0.0069
GGAGACCAUACUUUACAACCUACUACCUCA,0.168 ± 0.014,0.017 ± 0.0071
GGAGACGAUACUAUACAACGCUACUACCUCA,0.00688 ± 0.0028,0.00969 ± 0.0037
GGAGACGAUACUAUACAACCUACAUACCUCA,0.153 ± 0.016,0.00413 ± 0.0021
GGAGAGGUUACUAUACAACCUUCUACCUCA,0.00963 ± 0.0021,0.00505 ± 0.0025
GGAGACCUAACUAUACAACCUACUACAUCA,0.0477 ± 0.014,0.0146 ± 0.0083
GGAGUGGAUACUAUACCACCUACUACCUCA,0.188 ± 0.012,0.0104 ± 0.004
GGAGACCAUACUAUACAUCCUACAACCUCA,0.208 ± 0.019,0.00248 ± 0.0024
GGAGACGAUACUAUACAACCUACUACCUUA,0.228 ± 0.027,0.224 ± 0.068
GGAGAGCAUACUAUACAACCUUCUACCUCA,0.0105 ± 0.0032,0.00445 ± 0.0027
GGAGACCUAACUAUACAACCUAUUACCUCA,0.0965 ± 0.018,0.00738 ± 0.0043
GGAGACCAUUCAAUACAACCUACUACCUCA,0.0561 ± 0.0083,0.0119 ± 0.0054
GGAGACCUAACUAUAUAACCUACUACCUCA,0.117 ± 0.015,0.0063 ± 0.0034

Sequence,pre-steady-state target cleavage rate [1],pre-steady-state target cleavage rate [2]
GGAGACCUAUCUAUACAACCUACUACCAGA,0.104 ± 0.016,0.00327 ± 0.0026
GGAGUGGAUCUAUACAACCUACUACCUCA,0.155 ± 0.011,0.0612 ± 0.029
GGAGACCUAACUAUACAACCUACUACGAGA,0.0403 ± 0.019,0.00515 ± 0.0032
GGAGUGGAUACUAUACAUGGUACUACCUCA,0.00713 ± 0.0016,0.00303 ± 0.0028
GGAGACCUAUCUAUACAACCUACUACCUCCA,0.0927 ± 0.0097,0.0208 ± 0.0083
GGAGAGGAUAGUAUACUACCUACUACCUCA,0.0295 ± 0.0076,0.00274 ± 0.0027
GGAGUGGAUUCUAUACAACCUUCUACCUCA,0.00777 ± 0.0028,0.00415 ± 0.0028
GGAGACCAUACUAUACAAGGUACUACCUCA,0.0713 ± 0.0087,0.00335 ± 0.0029
GGAGUGGUAUACUAUACAACCUACUACCUCA,0.166 ± 0.011,0.0155 ± 0.0067
GGAGAGGAUACUAUAGAACCUACUACCACA,0.0636 ± 0.0099,0.00261 ± 0.0014
GGAGACCUAUCUAUACAACCUACUACCUCG [g2:g20:cont:t1G],0.11 ± 0.012,0.061 ± 0.024
GGAGUAGAUACUAUACAACCUACUACCUCA,0.186 ± 0.0093,0.158 ± 0.057
GGAGACGAUACAAUACAACCAACUACCUCA,0.0105 ± 0.0027,0.0037 ± 0.0029
GGAGUGCAUACUAUUCAACCUACUACCUCA,0.182 ± 0.011,0.00471 ± 0.0042
GGAGAGGAUACUAUUCAACCUACUUCCUCA,0.0111 ± 0.0046,0.00313 ± 0.0024
GGAGACCAUACUAUACAACCUACUACCCA,0.0934 ± 0.019,0.00453 ± 0.0028
GGAGACGAUACUUUACAACCUACUACCUCA,0.189 ± 0.013,0.00691 ± 0.0033
GGAGACGAUACUAUACUACCUACAACCUCA,0.181 ± 0.017,0.00176 ± 0.0015
GGAGACCAUACUAUACAACGUACAACCUCA,0.0214 ± 0.0035,0.00296 ± 0.0025
GGAGAGGAUACUAUACAGCCUACUACCUCA,0.132 ± 0.013,0.105 ± 0.04

Sequence,pre-steady-state target cleavage rate [1],pre-steady-state target cleavage rate [2]
GGAGACCAAACUAUACAAGCUACUACCUCA,0.179 ± 0.025,0.00675 ± 0.0052
GGAGACCUUACUAUACAACCUACUCCCUCA,0.0992 ± 0.015,0.00342 ± 0.0031
GGAGACCUAAGUUUACAACCUACUACCUCA,0.0168 ± 0.0041,0.00645 ± 0.0046
GGAGACGUUACUAUACAACCUACUACCUGA,0.102 ± 0.016,0.00573 ± 0.0022
GGAGAGGAUACUAUACAACCUACUACGACA,0.0606 ± 0.017,0.0044 ± 0.0023
GGAGUGGAAACUUUACAACCUACUACCUCA,0.179 ± 0.02,0.00583 ± 0.0037
GGAGACGAUACUAAUCAACCUACUACCUCA,0.182 ± 0.015,0.0059 ± 0.0033
GGAGAGGUUACUUUACAACCUACUACCUCA,0.175 ± 0.01,0.00375 ± 0.0031
GGAGUGGAUACUAUACAACCUACUUACCUCA,0.133 ± 0.011,0.00852 ± 0.0034
GGAGACCUUACUAUACAACCUACUACCCCA,0.142 ± 0.021,0.00566 ± 0.0032
GGAGACCUAAGUAAACAACCUACUACCUCA,0.0128 ± 0.0033,0.00575 ± 0.004
GGAGACCAUACUAUACAACCUACUAGCUCA,0.137 ± 0.025,0.00491 ± 0.0023
GGAGAGGAUACCUAUACAACCUACUACCUCA,0.123 ± 0.027,0.0826 ± 0.033
GGAGUGGAUACUAUAGAACGUACUACCUCA,0.0156 ± 0.0021,0.00156 ± 0.0015
GGAGACGAUACUAUACAUCCUACUAGCUCA,0.173 ± 0.027,0.00336 ± 0.0019
GGAGACCUAUCUAUACAACCUACUACCUUCA,0.139 ± 0.017,0.0604 ± 0.023
GGAGAGGAUACUUAUACAACCUACUACCUCA,0.127 ± 0.012,0.112 ± 0.045
GGAGAGGAUACUAUACAACCUACAACCUCA,0.111 ± 0.015,0.00428 ± 0.0019
GGAGACCUUACUAUGCAACCUACUACCUCA,0.158 ± 0.011,0.0061 ± 0.0032
GGAGACCUAUCUAUACAACCUACUACGUCA,0.0507 ± 0.008,0.00352 ± 0.0031
